# Measured values from PubChem BioAssay (NCI).
# Compounds without any hit were thinned out: in the full panel of roughly 83,000, 20% have a hit.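 Single-dose data. Exposure time 48 hours. Values below 10 considered active.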 Unmarked numbers belong to inactive results. The source made the active and inactive calls.
# Test system: SNB-19 CNS
# Experiment: NCI-60 one-dose screen, 48 h (100 = growth as untreated, 0 = no growth, -100 = all killed)
# Settings: 10 µM
row,Compound,growth
1,O=C(O)c1ccccc1NCc1ccco1,108%
2,C/C(=C\c1cc(Cl)ccc1OCC(=O)O)[N+](=O)[O-],117%
3,CSC[C@H](NC(=O)COc1cccc2cnccc12)C(=O)NC(Cc1ccccc1)C(O)C(=O)N1CSC[C@H]1C(=O)NC(C)(C)C (some centres not stated),103%
4,COC1=CC(=O)c2nc(Cl)ccc2C1=O,113%
5,CCOC(=O)CCCC(=O)OCC,106%
6,N#Cc1ccc(NC(=O)Nc2cccc(C#N)c2)cc1,103%
7,COc1cc(C(=O)N/N=C/c2cccc([N+](=O)[O-])c2)cc(OC)c1OC,69.7%
8,CN(C)C(C)(C)CC(C)(C)C,105%
9,O=c1cc(-c2ccccc2)[nH]c2c1CCCC2,39.4%
10,CC1(c2ccccc2)NC(=O)NC1=O (configuration not stated),103%
11,CCCNC(=O)c1ccc(S(N)(=O)=O)cc1,107%
12,O=C(O)[C@@H]1[C@H]2C[C@H]3c4[nH]c5ccccc5c4CCN3C[C@@H]2CC[C@@H]1O,111%
13,CCCCOC(OCCCC)c1ccccc1,95.4%
14,CNc1nc(NC)c2cn[nH]c2n1,106%
15,CC(C)=NNc1ccc([N+](=O)[O-])cc1[N+](=O)[O-],98.3%
16,Nc1ccc(N=Nc2ccc(S(=O)(=O)O)cc2)c2ccccc12,106%

row,Compound,growth
1,COc1cc(OC)c2ccc(=O)oc2c1,99%
2,c1ccc(Sc2ccccc2)cc1,98.2%
3,COc1ccc2c(NCCCCCCCCNc3c4ccccc4nc4cc(OC)ccc34)c3ccccc3nc2c1,-86.7% (active)
4,O=C(NCCNC(=O)c1ccc(Cl)cc1Cl)c1ccc(Cl)cc1Cl,110%
5,CC1C(=O)c2ccccc2CC1C(=O)O (configuration not stated),128%
6,Cc1nc2ccccc2c2nnc(SCC(=O)N(Cc3ccccc3)c3ccccc3)n12,102%
7,CCCCC(O)c1ccccc1 (configuration not stated),110%
8,O=S(=O)(O)c1ccc(O)c2ccccc12,97.8%
9,O=C1Cc2ccccc2C(=O)O1,103%
10,Nc1nc(OCc2ccccc2)c2[nH]cnc2n1,104%
11,Cc1c(C(=O)O)c(=O)n(-c2ccccc2)n1C,111%
12,COc1cc(/C=C/C(=O)c2ccccc2)cc(OC)c1OC,83.8%
13,CC(=O)OCC1OC(OC2=C(CC=C(C)C)C(=O)c3ccccc3C2=O)C(OC(C)=O)C(OC(C)=O)C1OC(C)=O (configuration not stated),61.2%
14,CCCCC/C=N/Nc1nc(C)cc(=O)[nH]1,108%
15,[O-][N+](=Nc1cccc(Cl)c1)c1cccc(Cl)c1,100%
16,COc1ccc(-c2cc3c(nn2)-c2ccccc2C3=O)cc1,78.9%
